HCV inhibitor = inhibitors of hepatitis C virus infection. Potency, µM (titrated, usually from 41.8 µM), hits mostly inhibitors. Huh7.5.1 HCVcc-Cre infection, luciferase reporter, 44 h. AID 651820. 340,000 compounds, 3.4% hits
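After 44 h co-culture of compound, cells and HCVcc-Cre (~0.5 moi), substrate is added for 15 min at room temperature and luciferase measured over 15 sec. Cells were seeded at 1,000/well and pre-cultured 4 h.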
Pf growth 96h = P. falciparum growth inhibition at 96 hour, primary screen for plastid delayed-death inhibitors. P. falciparum luciferase reporter growth, 96 h. Potency, µM (titrated, usually from 28.7 µM), usual class: inhibitors. 320,000 compounds, 6.9% hits
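Two-generation exposure (96 h) targets delayed-death phenotype. Reporter parasites carrying integrated firefly luciferase, in red cells at 2% hematocrit and 0.05% parasitemia final, kept at 37 C, 5% CO2; luminescence loss indicates inhibition.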
HCMV inh = inhibitors of human cytomegalovirus. HFF cells, HCMV-luciferase reporter, 72 h; active compounds read low. activity change, negative = inhibition, % at 57.5 µM. 410,000 compounds, 4.5% hits. AID 1259415; in the data active means activity change below about -60%; inconclusive means no clear call, values can overlap the other calls; inactive means above about -39%
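After 16 h attachment at 37C, HFF cells received test compound and HCMV-luciferase (1 PFU/cell); reporter luminescence read 72 h later, data normalized against buffer-only and known inhibitor Salinomycin.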
Pf growth 48h = P. falciparum growth inhibition at 48 hours (one generation); 310,000 compounds, 5.9% hits; Potency, µM (top dose mostly 28.7 µM), actives largely listed as inhibitors; AID 504832; P. falciparum luciferase growth in erythrocytes, 48 h
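Compounds are pin-transferred into medium, infected erythrocytes (2% hematocrit, 0.1% parasitemia final) are added, and plates sit one parasite generation at 37 C in 5% CO2. Detection reagent is then added and luminescence measured.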
Large screens that a line does not name were inactive; ! = not active in a repeat. Only some compounds are listed: those with a hit (about 13% of all), similar ones and a draw of the others. Unless noted, the call rests on the fitted dose curve; in most records, active means well fitted inhibition curve with a large enough effect; inconclusive means small, poorly fitted or top-dose-only effect, or another doubt; inactive means no such curve, though single readings can be large or run the other way.

Cc1c(/C=N/NC(=O)c2cccs2)c2ccccc2n1Cc1ccccc1Cl	HCV inhibitor inconclusive, Pf growth 96h inconclusive, HCMV inh -81.0, Pf growth 48h inconclusive
CCOC(=O)C1CCN(C(=O)Cn2ncc3c([nH]c4ccc(C)cc43)c2=O)CC1	none (no result: HCV inhibitor, Pf growth 96h, Pf growth 48h)
CCCN(CCC)CCCNc1ccc(C(=O)Nc2cccc(OC)c2)cc1[N+](=O)[O-]	HCV inhibitor inconclusive, HCMV inh inconclusive, Pf growth 48h 1.5µM
O=C(c1ccc2c(c1)N(Cc1ccccc1)C(=O)c1ccccc1S2=O)N1CCC(Cc2ccccc2)CC1 (configuration not stated)	HCMV inh -75.9 (no result: HCV inhibitor, Pf growth 96h, Pf growth 48h)
CC(=O)/C(=N\Nc1ccccc1)Sc1cccc2cccnc12	HCV inhibitor inconclusive, Pf growth 96h inconclusive
COc1ccccc1NC(=O)c1cc(S(=O)(=O)NCc2ccccc2)ccc1F	HCV inhibitor inconclusive, Pf growth 96h 5.2µM, Pf growth 48h inconclusive
COc1cc(/C=N/NC(=O)c2cccc([N+](=O)[O-])c2)ccc1OCc1ccccc1	HCV inhibitor inconclusive, Pf growth 96h 9.28µM, Pf growth 48h 16.5µM
CSCCC(NC(=O)c1ccccc1)C(=O)NNC(=O)c1ccccc1 (configuration not stated)	HCMV inh -62 (no result: Pf growth 96h, Pf growth 48h)
CCOc1cc(NC(=O)C2CC2)c(OCC)cc1NC(=O)c1ccccc1OCC	HCV inhibitor inconclusive, Pf growth 48h 5.9µM
Cc1cccc(NC(=O)CSc2nnc3[nH]c(=O)cc(-c4ccccc4)n23)c1C	none (no result: HCV inhibitor, Pf growth 96h, Pf growth 48h)
Cc1cc(N2CCN(C(=O)c3ccco3)CC2)n2nc(-c3cccc(Cl)c3)cc2n1	HCV inhibitor 10µM, HCMV inh -101.3, Pf growth 48h 9.28µM
CCOC(=O)CCCCCC(=O)Nc1ccc2c(c1)CC(=O)N([C@H](C)CO)C[C@@H](C)[C@H](CN(C)Cc1ccc3c(c1)OCO3)O2	none (no result: Pf growth 96h, Pf growth 48h)
Fc1cccc(-c2nnn3c2nc(NC2CCCCC2)c2ccccc23)c1	none (no result: HCV inhibitor, Pf growth 96h, Pf growth 48h)
CCOC(=O)N/N=C\c1ccc(OC/C=C/c2ccccc2)c(OC)c1	HCMV inh inconclusive, Pf growth 48h 1.9µM
COc1ccc(/C=N/NC(=O)c2ccoc2C)cc1COc1c(C)cccc1C	HCV inhibitor inconclusive, Pf growth 96h 10.4µM, HCMV inh -96.8, Pf growth 48h inconclusive
Cc1cccc(N2CCN(C(=O)c3ccc(NC(=O)c4nsc5ccccc45)cc3)CC2)c1C	none (no result: HCV inhibitor, Pf growth 96h, Pf growth 48h)
O=[N+]([O-])c1ccccc1NC1CCN(Cc2ccccc2)CC1	Pf growth 48h inconclusive
COc1ccc(NC(=O)C(NC(=O)C2CCC(C)CC2)C(C)C)cc1 (configuration not stated)	none (no result: HCV inhibitor, Pf growth 96h, Pf growth 48h)
OC(CNCCC(c1ccccc1)c1ccccc1)COc1ccccc1 (configuration not stated)	HCV inhibitor 12.6µM, Pf growth 96h inconclusive, HCMV inh inconclusive, Pf growth 48h inconclusive
O=C(O)c1ccc(N=c2oc3cc(O)ccc3cc2C(=O)NCc2ccccc2)cc1	Pf growth 96h inconclusive
O=C(CSc1ncc(-c2ccccc2)nn1)NCc1ccco1	none
CCN(C(=O)NCc1noc2ccccc12)c1cc(C)ccc1C	none (no result: HCV inhibitor, Pf growth 96h, Pf growth 48h)
COc1cc(F)ccc1S(=O)(=O)N1CCN(Cc2ccccc2)CC1	Pf growth 96h inconclusive
CC(C)C[C@@H](CN1CCC[C@H]1CN1C(=O)C(=O)NC[C@@H]1Cc1ccccc1)N1C[C@H](Cc2ccc(O)cc2)N(CC2CCCCCC2)C(=O)C1=O	HCMV inh -103.0 (no result: HCV inhibitor, Pf growth 96h, Pf growth 48h)
Cc1cc(NC(=O)CSc2nc(=O)n3cc(Cl)ccc3n2)no1	HCMV inh -98, Pf growth 48h inconclusive
O=C(CCS(=O)(=O)c1ccccc1)Nc1nc2cc3c(cc2s1)OCCO3	Pf growth 96h 5.22µM
Cc1ccc(C)c(C(=O)COC(=O)c2cc([N+](=O)[O-])ccc2N2CCOCC2)c1	HCV inhibitor inconclusive, Pf growth 96h 14.7µM, Pf growth 48h inconclusive
COc1ccc(-c2cc(C)no2)cc1S(=O)(=O)Nc1cccc(C(F)(F)F)c1	none (no result: HCV inhibitor, Pf growth 96h, Pf growth 48h)
CN(Cc1ccc(C#CCCO)cc1)CC1CCCN(CCc2ccc(Cl)cc2)C1 (configuration not stated)	Pf growth 48h 5.22µM
Nc1nc(N2CCN(Cc3ccccc3)CC2)n[nH]1	none
O=C(Nc1cccnc1)c1ccc(NC(=O)c2ccco2)cc1	HCMV inh -103 (no result: Pf growth 96h)
Cc1ccc2[nH]c(=O)c(CN(C(=O)c3cccc(Cl)c3)C(C)(C)C)cc2c1	none (no result: HCV inhibitor, Pf growth 96h, Pf growth 48h)
Cc1ccc(-n2c(=O)c3c(cnn3C)n(Cc3ccccc3F)c2=O)cc1	none (no result: HCV inhibitor, Pf growth 96h, Pf growth 48h)
CCOc1cc(-c2nc(-c3ccc(-c4ccccc4)nc3OCC)no2)cc(OCC)c1OCC	none (no result: HCV inhibitor, Pf growth 96h, Pf growth 48h)
Cc1ccc(OCc2nc3c4c(ncn3n2)-c2ccccc2CC42CCCC2)cc1	Pf growth 96h 15µM, Pf growth 48h inconclusive
COc1ccc(CC(=O)Nc2c3c(nn2-c2cccc(C)c2C)CS(=O)C3)cc1OC (configuration not stated)	Pf growth 96h 2.6µM
O=C(c1ccccc1)c1ccc2nc(N3CCN(c4ccccc4)CC3)c3nncn3c2c1	none (no result: HCV inhibitor, Pf growth 96h, Pf growth 48h)
COc1ccc(-c2nc3nc(C)cc(Nc4ccc(C(C)=O)cc4)n3n2)cc1	none (no result: HCV inhibitor, Pf growth 96h, Pf growth 48h)
CCOC(=O)C1(Cc2cccc(F)c2)CCN(Cc2c(C)nn(CC)c2C)CC1	HCV inhibitor 12.6µM, HCMV inh inconclusive
Cc1ccc2[nH]c(=O)c(CN(CCCO)C(C)c3nnnn3Cc3ccco3)cc2c1 (configuration not stated)	Pf growth 48h 2.3µM
Cc1[nH]c2ccccc2c1/C=N/NC(=O)c1cccs1	HCV inhibitor inconclusive
COc1ccccc1-c1cc(C(=O)NCc2cccs2)no1	Pf growth 96h 3.7µM
COc1ccccc1N1CCN(C2CCCN(Cc3c(F)cccc3F)C2)CC1 (configuration not stated)	none
COc1cc(C)c(Br)cc1S(=O)(=O)NCc1ccncc1	HCV inhibitor inconclusive, HCMV inh -76
O=C(Cn1cc(SCc2c(F)cccc2Cl)c2ccccc21)N1CCCC1	none (no result: HCV inhibitor, Pf growth 96h, Pf growth 48h)
O=c1c(-c2ccnn2-c2ccc(F)cc2)cnc2n1CCS2	none (no result: Pf growth 96h)
Cc1c(CNCc2ccc(Cl)cc2)c(C(=O)O)c(C)n1Cc1ccc(F)cc1	none (no result: HCV inhibitor, Pf growth 96h, Pf growth 48h)
COc1ccc(C)cc1NC(=O)CN(Cc1nnc(-c2ccc(Cl)cc2)o1)C1CCCC1	HCV inhibitor 7.94µM, Pf growth 96h inconclusive, Pf growth 48h 10.4µM
CCOc1ccc(N(C)S(=O)(=O)c2ccc(C)c(C(=O)OCC(=O)c3c[nH]c4ccccc34)c2)cc1	Pf growth 96h inconclusive, HCMV inh inconclusive, Pf growth 48h 13.1µM
O.O.O.O.O.O.O.O=S(=O)([O-])[O-].[Co+2]	Pf growth 96h 1.7µM, Pf growth 48h 6.7µM (no result: HCV inhibitor, HCMV inh)
Cc1nn(C)c(Cl)c1S(=O)(=O)N[C@@H](c1ccccc1)[C@]1(C)C[C@H]1[C@@H](C)C(=O)Nc1ccc2ccccc2c1	HCV inhibitor inconclusive
CCOC(=O)c1[nH]c(C)c(CCC(=O)N2CCN(c3cc(Cl)ccc3C)CC2)c1C	none (no result: HCV inhibitor, Pf growth 96h, Pf growth 48h)
COc1ccc(/C=N/NC(=O)c2ccco2)cc1COc1ccc(F)cc1	Pf growth 96h inconclusive, Pf growth 48h 9.28µM
